What was measured:
Experiment in all cases: log2 ratio of Biotin-Ahx-Ub-VS probe labelling (fragment/DMSO); higher = less target engagement (more negative = stronger competition), active = hit call of the paper (q ≤ 0.05, log2 ratio ≤ -1)
Settings in all cases: compound concentration: 200 uM; treatment time: 3 h
OTUD6B = molecular target: T1, OTUD6B (UniProt Q8N6M0)
T1 sequence (whole entry): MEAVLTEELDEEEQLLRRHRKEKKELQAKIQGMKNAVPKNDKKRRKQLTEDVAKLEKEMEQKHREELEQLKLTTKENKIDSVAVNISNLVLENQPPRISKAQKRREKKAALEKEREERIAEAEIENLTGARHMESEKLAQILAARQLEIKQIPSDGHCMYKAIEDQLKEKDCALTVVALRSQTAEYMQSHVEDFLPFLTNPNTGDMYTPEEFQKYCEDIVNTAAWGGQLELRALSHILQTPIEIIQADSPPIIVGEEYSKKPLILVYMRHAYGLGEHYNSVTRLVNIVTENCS
Method in brief: (§1)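 Fragment (200 µM) or vehicle was incubated for 3 h with triplicate HEK293T lysate samples of 495 µg, which were then treated with Biotin-Ahx-Ub-VS at 0.5 µM final for 1 h. Labelled DUBs were enriched on NeutrAvidin, digested with LysC and trypsin, and analysed by diaPASEF LC-MS/MS. Values are average log2 fragment/vehicle ratios from an unpaired t-test on global-median-normalised Spectronaut label-free quantities, using proteins with ≥2 unique peptides.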

OTUD7B = molecular target: T2, OTUD7B (UniProt Q6GQQ9)
T2 sequence (whole entry): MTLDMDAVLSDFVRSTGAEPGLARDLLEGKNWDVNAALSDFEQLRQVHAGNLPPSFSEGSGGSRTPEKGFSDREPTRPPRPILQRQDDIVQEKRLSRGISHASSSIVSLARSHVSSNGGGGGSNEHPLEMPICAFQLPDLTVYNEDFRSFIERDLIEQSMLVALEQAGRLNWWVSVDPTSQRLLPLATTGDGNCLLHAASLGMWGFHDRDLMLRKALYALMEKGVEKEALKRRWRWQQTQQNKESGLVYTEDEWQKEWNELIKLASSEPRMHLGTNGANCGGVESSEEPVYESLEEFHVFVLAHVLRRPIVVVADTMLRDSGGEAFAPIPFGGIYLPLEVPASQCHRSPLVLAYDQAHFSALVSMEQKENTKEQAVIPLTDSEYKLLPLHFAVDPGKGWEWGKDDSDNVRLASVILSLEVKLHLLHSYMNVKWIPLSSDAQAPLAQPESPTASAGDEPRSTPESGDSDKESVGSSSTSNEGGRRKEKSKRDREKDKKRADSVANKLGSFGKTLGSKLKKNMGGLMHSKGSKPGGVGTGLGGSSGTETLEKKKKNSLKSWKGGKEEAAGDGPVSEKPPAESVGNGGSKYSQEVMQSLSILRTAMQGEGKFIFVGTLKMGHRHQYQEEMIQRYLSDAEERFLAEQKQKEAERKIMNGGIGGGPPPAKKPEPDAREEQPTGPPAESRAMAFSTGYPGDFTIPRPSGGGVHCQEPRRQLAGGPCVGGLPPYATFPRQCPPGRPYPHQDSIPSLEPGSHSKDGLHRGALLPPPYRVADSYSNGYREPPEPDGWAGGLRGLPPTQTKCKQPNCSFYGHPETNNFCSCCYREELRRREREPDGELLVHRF
Method in brief: as §1

PRPF8 = PRPF8 (UniProt Q6P2Q9)
Method in brief: as §1

PSMD7 = molecular target: T3, PSMD7 (UniProt P51665)
T3 sequence (whole entry): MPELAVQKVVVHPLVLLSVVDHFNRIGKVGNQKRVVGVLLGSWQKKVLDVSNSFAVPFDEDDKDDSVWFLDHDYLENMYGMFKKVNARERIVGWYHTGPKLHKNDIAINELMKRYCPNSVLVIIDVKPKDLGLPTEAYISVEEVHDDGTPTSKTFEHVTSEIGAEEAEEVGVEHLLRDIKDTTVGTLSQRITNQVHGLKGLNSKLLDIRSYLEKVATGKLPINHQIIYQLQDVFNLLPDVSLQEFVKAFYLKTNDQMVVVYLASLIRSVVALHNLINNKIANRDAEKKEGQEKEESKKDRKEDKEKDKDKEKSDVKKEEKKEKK
Method in brief: as §1

UCHL1 = UCHL1 (UniProt P09936)
Method in brief: as §1

UCHL3 = molecular target: T4, UCHL3 (UniProt P15374)
T4 sequence (whole entry): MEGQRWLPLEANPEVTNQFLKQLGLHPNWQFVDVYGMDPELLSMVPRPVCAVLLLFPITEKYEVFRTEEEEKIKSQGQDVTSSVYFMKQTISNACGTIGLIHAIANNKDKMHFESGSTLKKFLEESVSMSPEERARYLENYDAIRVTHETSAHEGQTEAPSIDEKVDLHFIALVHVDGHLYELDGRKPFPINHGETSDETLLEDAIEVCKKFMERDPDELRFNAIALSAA
Method in brief: as §1

UCHL5 = molecular target: T5, UCHL5 (UniProt Q9Y5K5)
T5 sequence (whole entry): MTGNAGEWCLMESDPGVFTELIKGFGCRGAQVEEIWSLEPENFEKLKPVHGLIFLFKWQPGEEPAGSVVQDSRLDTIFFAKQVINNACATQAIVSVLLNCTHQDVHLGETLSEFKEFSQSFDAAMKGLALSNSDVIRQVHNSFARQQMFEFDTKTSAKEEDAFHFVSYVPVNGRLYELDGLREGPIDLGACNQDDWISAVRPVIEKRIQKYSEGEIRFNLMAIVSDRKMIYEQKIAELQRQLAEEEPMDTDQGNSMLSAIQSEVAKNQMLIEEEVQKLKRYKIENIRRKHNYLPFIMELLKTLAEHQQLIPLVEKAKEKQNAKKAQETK
Method in brief: as §1

USP10 = USP10 (UniProt Q14694)
Method in brief: as §1

USP15 = molecular target: T6, USP15 (UniProt Q9Y4E8)
T6 sequence (whole entry): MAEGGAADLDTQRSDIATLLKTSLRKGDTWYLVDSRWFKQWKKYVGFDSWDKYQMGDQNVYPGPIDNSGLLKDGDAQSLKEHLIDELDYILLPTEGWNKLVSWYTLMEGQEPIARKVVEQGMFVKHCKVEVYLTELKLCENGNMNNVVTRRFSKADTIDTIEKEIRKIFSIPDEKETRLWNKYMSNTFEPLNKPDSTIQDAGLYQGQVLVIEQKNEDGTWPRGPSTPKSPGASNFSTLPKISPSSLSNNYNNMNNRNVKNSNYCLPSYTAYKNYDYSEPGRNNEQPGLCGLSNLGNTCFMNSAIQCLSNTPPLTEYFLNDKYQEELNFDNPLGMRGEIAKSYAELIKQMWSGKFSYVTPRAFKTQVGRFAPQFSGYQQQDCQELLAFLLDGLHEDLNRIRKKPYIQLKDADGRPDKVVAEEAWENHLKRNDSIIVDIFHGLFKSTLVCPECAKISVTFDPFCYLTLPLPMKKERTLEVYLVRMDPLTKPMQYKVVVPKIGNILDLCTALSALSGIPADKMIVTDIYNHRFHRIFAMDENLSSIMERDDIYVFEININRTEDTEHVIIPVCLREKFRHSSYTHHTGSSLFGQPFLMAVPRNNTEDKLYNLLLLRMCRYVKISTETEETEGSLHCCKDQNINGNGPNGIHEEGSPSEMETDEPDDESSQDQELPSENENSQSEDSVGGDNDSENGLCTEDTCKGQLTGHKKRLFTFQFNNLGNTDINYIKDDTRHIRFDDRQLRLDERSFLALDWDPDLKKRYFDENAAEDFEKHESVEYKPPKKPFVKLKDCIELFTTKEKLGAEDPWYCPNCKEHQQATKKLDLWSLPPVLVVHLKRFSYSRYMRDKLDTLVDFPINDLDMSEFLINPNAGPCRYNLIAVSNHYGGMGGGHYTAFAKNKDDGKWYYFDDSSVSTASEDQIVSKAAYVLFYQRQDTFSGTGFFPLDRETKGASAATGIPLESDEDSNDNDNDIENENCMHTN
Method in brief: as §1

USP16 = USP16 (UniProt Q9Y5T5)
Method in brief: as §1

Measured: log2 ratio of Biotin-Ahx-Ub-VS probe labelling

Chain of USP10 (Q14694 whole entry): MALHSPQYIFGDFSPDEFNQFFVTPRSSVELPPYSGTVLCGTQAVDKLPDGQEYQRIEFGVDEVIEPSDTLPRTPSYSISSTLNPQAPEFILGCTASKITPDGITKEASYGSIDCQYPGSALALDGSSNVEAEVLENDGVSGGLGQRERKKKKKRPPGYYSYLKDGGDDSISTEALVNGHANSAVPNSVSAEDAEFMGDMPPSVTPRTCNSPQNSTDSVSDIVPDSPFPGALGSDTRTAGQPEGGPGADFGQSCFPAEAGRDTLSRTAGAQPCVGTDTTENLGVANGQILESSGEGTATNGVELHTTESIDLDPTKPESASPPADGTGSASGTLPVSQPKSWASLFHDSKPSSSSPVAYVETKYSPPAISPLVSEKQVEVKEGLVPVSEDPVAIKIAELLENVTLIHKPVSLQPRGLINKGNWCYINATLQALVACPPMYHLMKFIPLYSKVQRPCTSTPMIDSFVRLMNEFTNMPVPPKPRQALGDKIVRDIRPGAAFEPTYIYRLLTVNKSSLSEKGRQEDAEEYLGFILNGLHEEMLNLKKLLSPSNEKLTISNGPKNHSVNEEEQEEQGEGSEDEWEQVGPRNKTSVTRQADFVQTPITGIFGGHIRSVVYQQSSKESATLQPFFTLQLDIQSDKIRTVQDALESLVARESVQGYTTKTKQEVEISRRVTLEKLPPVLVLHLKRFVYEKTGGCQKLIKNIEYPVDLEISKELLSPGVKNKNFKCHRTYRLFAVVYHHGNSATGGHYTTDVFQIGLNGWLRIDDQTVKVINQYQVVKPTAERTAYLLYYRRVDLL
Chain of UCHL1 (P09936 whole entry, looked up): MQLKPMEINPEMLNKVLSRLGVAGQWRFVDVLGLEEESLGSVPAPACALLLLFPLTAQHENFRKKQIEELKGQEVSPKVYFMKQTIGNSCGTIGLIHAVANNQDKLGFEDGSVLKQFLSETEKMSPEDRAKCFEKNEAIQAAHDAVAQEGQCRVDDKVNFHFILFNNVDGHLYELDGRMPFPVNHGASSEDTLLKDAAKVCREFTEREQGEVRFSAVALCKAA
Chain of USP16 (Q9Y5T5 whole entry, looked up): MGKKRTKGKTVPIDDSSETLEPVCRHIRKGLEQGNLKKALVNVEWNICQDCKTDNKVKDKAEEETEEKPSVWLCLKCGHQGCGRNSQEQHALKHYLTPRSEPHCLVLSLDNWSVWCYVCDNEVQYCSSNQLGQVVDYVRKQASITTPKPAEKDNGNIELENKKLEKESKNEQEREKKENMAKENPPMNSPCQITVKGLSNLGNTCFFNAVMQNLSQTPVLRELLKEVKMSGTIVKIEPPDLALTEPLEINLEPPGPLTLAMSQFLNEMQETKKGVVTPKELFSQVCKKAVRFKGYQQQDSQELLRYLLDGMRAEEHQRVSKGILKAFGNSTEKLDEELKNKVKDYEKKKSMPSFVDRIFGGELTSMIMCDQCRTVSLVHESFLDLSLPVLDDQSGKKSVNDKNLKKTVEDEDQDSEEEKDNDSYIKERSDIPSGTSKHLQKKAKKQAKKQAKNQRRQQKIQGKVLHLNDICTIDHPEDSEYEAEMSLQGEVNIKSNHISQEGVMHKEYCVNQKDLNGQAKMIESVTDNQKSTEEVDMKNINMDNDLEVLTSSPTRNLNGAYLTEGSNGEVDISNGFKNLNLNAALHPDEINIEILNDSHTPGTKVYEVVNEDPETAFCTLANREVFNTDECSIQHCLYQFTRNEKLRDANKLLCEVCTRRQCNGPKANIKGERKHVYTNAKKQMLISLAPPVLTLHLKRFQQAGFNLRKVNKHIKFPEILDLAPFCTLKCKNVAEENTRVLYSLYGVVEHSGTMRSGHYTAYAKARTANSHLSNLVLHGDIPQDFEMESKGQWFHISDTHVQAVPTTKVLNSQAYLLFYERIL

CN(C(=O)CCl)c1nc2ccccc2s1
inactive: OTUD6B -0.243 | OTUD7B -0.119 | PRPF8 0.183 | PSMD7 0.069 | UCHL1 -0.925 | UCHL3 0.484 | UCHL5 -0.343 | USP10 -0.116 | USP15 -0.217 | USP16 0.0425
